IDE exosite inh: insulin-degrading enzyme (human) exo-site inhibition; P14735; purified IDE, FL-6b probe fluorescence polarization; stronger effect = lower value; 6.3% of 17,000 active; z-score at 20 µM;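 active = z-score of -3 or lower, meaning strong loss of probe binding signal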;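 also: His-tagged human IDE residues 42-1019 made in E. coli with 30 nM FL-6b probe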
Active calls of the source: *; ! = not active in a repeat. The entries come from a sample that favours hits as a whole.

SMILES | IDE exosite inh
CC(C)NC(=O)N1[C@@H]2CNC[C@H]1C2c1ccc(/C=C/c2ccccc2)cc1 (stereo partly drawn) | -1.7
N#C[C@H]1N[C@@H](CO)[C@@H]1c1ccc(-c2ccccc2F)cc1 | 1.4
O=C(C1CCCCC1)N1CC(=O)N2[C@@H](CO)[C@@H](c3ccc(-c4ccccc4F)cc3)[C@@H]2C1 | -1.4
O=C(C[C@@H]1CC[C@@H]2[C@H](COC[C@@H](O)CN2Cc2cc(F)ccc2F)O1)NCc1ccc(Oc2ccccc2)cc1 | 0.21
CNC[C@@H]1OCCCC[C@H](C)Oc2ccc(NS(=O)(=O)c3ccc(F)cc3)cc2C(=O)N([C@@H](C)CO)C[C@H]1C | 0.74
CC(C)C#Cc1ccc([C@@H]2[C@H](C#N)N(C(=O)c3cccc(F)c3)[C@H]2CO)cc1 | -0.35
COCC#Cc1ccc([C@@H]2[C@@H](CO)N3C(=O)CN(C(=O)Nc4ccc(F)cc4)C[C@H]23)cc1 | 3.7
Cc1cccc(-c2ccc([C@H]3[C@@H](CO)N4CCCCN(C(=O)c5ccc6c(c5)OCO6)C[C@H]34)cc2)c1 | -8.1*
CN(C)C(=O)c1cccc(-c2ccc([C@@H]3[C@@H](C#N)N(C(=O)C4CCC4)[C@@H]3CO)cc2)c1 | -4.2*
O=C(Nc1ccc(F)cc1)N1[C@H](CO)[C@@H]2c3ccccc3NC[C@@H]21 | 2.7
CN(C)C(=O)c1cccc(-c2ccccc2[C@H]2[C@@H](C#N)N(C(=O)C3CCCCC3)[C@H]2CO)c1 | 0.41
COc1ccc(-c2ccc([C@@H]3[C@H]4CN(C(=O)NC(C)C)CC(=O)N4[C@H]3CO)cc2)cc1 | -0.33
CCCC#Cc1ccc([C@@H]2[C@H]3CN(C(=O)Cc4cccnc4)CC(=O)N3[C@H]2CO)cc1 | -4.3*
CN(C)CC(=O)N1CC2(C1)[C@@H](c1ccccc1)[C@@H](CO)N2S(C)(=O)=O | 1.1
N#C[C@H]1[C@@H](c2ccccc2-c2ccccc2)[C@@H](CO)N1C(=O)Cc1ccncc1 | -1.1
O=C(C[C@@H]1CC[C@@H]2[C@H](COC[C@H](O)CN2C(=O)c2cnccn2)O1)N1CCN(c2ccccc2)CC1 | -0.83
O=C(Nc1cccc(F)c1)N1CC(=O)N2[C@H](C1)[C@@H](c1ccc(-c3ccc(F)cc3)cc1)[C@@H]2CO | 1.3
CCCNC(=O)N1C[C@@H]2N[C@H](C1)C2c1ccc(-c2cccc(OC)c2)cc1 (stereo partly drawn) | -3.9*!
CCS(=O)(=O)NC[C@@H]1[C@@H](c2ccccc2)[C@@H](CO)N1CC1CCCCC1 | 3.4
C[C@@H]1CN([C@H](C)CO)C(=O)c2cc(NC(=O)c3ccncc3)ccc2O[C@@H](C)CCCCO[C@H]1CN(C)Cc1ccc(Cl)c(Cl)c1 | 0.52
O=C(C1CCC1)N1CC(=O)N2[C@@H](CO)[C@H](c3ccc(-c4cccnc4)cc3)[C@@H]2C1 | 1.1
N#C[C@@H]1[C@H](c2ccc(C#CCC3CCCC3)cc2)[C@@H](CO)N1C(=O)c1ccccn1 | 1.2
O=C(Nc1ccccc1F)N1CCCCN2[C@H](CO)[C@@H](c3ccc(C#Cc4ccccc4)cc3)[C@H]2C1 | -4.1*
COc1ccc(-c2ccc([C@H]3[C@H](CO)N4C(=O)CN(C(=O)Cc5ccccn5)C[C@@H]34)cc2)cc1 | -1.3
COc1ccc(S(=O)(=O)N2CCCCN3[C@H](CO)[C@@H](c4ccc(-c5cccnc5)cc4)[C@@H]3C2)cc1 | -2.2
SMILES | IDE exosite inh
O=C(NC1CCCC1)N1CCCCN2[C@H](C1)[C@@H](c1ccc(-c3cncnc3)cc1)[C@@H]2CO | 3.6
COc1ccccc1C#Cc1ccc([C@@H]2[C@H]3CN(S(C)(=O)=O)CCCCN3[C@H]2CO)cc1 | -12*
CO[C@H]1CN(C)C(=O)c2cc(NC(=O)C3CC3)ccc2OC[C@H](C)N(Cc2cc(F)ccc2F)C[C@@H]1C | 0.3
Cc1cccc(-c2ccc([C@H]3[C@H]4CN(C(=O)c5cccnc5)CCCCN4[C@H]3CO)cc2)c1 | -2.6
C/C=C/c1ccc([C@H]2[C@@H](CO)N(C(=O)NC(C)C)[C@H]2CNC(C)=O)cc1 | 3.4
Cc1cccc(-c2ccc([C@@H]3[C@@H](CO)N4CCCCN(S(=O)(=O)c5cn(C)cn5)C[C@H]34)cc2)c1 | -0.7
O=S(=O)(Cc1ccccc1)N1CCCCN2[C@H](CO)[C@@H](c3ccc(C#Cc4ccccc4)cc3)[C@@H]2C1 | -0.14
Cc1ccccc1-c1ccc([C@@H]2[C@@H](CO)N3C(=O)CN(C(=O)Nc4ccccc4)C[C@H]23)cc1 | -6.1*
C[C@H](NC(=O)C[C@@H]1C[C@@H]2c3cc(NS(=O)(=O)c4ccc(F)cc4)ccc3O[C@@H]2[C@H](CO)O1)c1ccccc1 | -1.3
CN1[C@H](C(=O)NCc2ccccn2)[C@@H](CO)[C@@H]2Cn3c(ccc(-c4ccc(F)cc4)c3=O)[C@@H]21 | -0.33
COc1ccccc1NC(=O)N1CC(=O)N2[C@@H](CO)[C@@H](c3ccc(C#CC4CC4)cc3)[C@@H]2C1 | 2.8
O=C(Nc1ccccc1F)N1[C@@H]2CNC[C@H]1C2c1ccc(-c2cccnc2)cc1 (stereo partly drawn) | -3.3*!
CCS(=O)(=O)N1CC(=O)N2[C@H](CO)[C@@H](c3ccc(C#Cc4ccc(F)cc4)cc3)[C@@H]2C1 | 1.8
